Consider 34 compounds from PubChem BioAssay (NCI).

This is part of a sample that, as a whole, favours compounds with a hit. Of some 83,000 tested, about 20% had one in any assay.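 Single-dose data. Exposure time 48 hours. Values below 10 considered active.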 Calls of active or inactive are those of the source.

The subject of this assay is A549/ATCC NSCLC. In words: NCI-60 one-dose screen, 48 h (100 = growth as untreated, 0 = no growth, -100 = all killed). The following applies: 10 µM unless noted.
For `Cc1cc2ccccc2c[n+]1CC(=O)c1ccc(-c2ccccc2)cc1`, the growth is 53.3% (inactive).

As to `COC(=O)c1ccc2c(c1)n(Cc1ccc3ccccc3c1)c[n+]2Cc1ccc2ccccc2c1`, the growth was 75% (inactive).

With `Cc1c(Cl)cccc1NC(=O)c1sc2nc3c(cc2c1N)CCCCC3`, the growth is 34.5% (inactive).

With `C=C1C(=O)O[C@H]2[C@H]1CC/C(COC(=O)c1cn(C)c3ccccc13)=C\CC[C@@]1(C)O[C@@H]21`, the growth was 51.4% (inactive).

With `Sc1cccc2cccnc12`, the growth is 19.1% (inactive).

In the case of `O=C(CCl)N1CCCc2ccccc21`, the growth was 109% (inactive).

In the case of `Cc1cccc(C)c1NC(=O)CN(CC(C)C)CC(O)COc1ccccc1` (centres undefined), the growth is 90.6% (inactive).

Turning to `OCCNc1nc(NCCO)nc(Nc2ccc(C3=NN(c4cc(Cl)cc(Cl)c4)C(c4ccc(Cl)cc4)C3)cc2)n1` (centres undefined), the growth is 2.31% (active).

Take `CC(C)(C)c1nn(-c2ccccc2)c2c1COCN2Cc1ccc(Cl)cc1`: the growth was 115% (inactive).

With `NS(=O)(=O)c1ccc(N2Cc3cc(Cl)ccc3OC3=C2C(=O)N(CC2CCCCC2)C3=O)cc1`, the growth is -43.5% (active).

Regarding `C#C[C@@]1(O)[C@@H](CO)O[C@@H](n2cc(-c3ccco3)c3c(N)ncnc32)[C@@H]1O`, the growth was 68.5% (inactive).

Consider `NC(=O)CN1C(=O)c2ccccc2C1=O`, for which the growth was 103% (inactive).

Consider `CC1CCCN(CCCCCOc2ccc3oc4ccc(Cl)cc4c(=O)c3c2)C1` (centres undefined), for which the growth was 76.1% (inactive).

With `O=c1[nH]c(-c2cccc(F)c2)cc2cc(F)ccc12`, the growth is 25.6% (inactive).

Regarding `O=C(O)COc1ccc2c(=O)c3sc4c(=O)c5ccccc5c(=O)c4c3c(=O)c2c1`, the growth is -44.8% (active).

Take `CCOC(=O)/C=C1\SC(=Nc2ccc(C#N)cc2)N(CCN2C(=O)/C(=C/C(=O)OCC)SC2=Nc2ccc(C#N)cc2)C1=O`: the growth was 77.5% (inactive).

Consider `COC(=O)/C=C1\SC(=Nc2ccc(F)cc2)N(CCc2c[nH]c3ccccc23)C1=O`, for which the growth is 79% (inactive).

Consider `CCN1CCN(Cc2ccc(NC(=O)c3cccc(C#Cc4cccc5[nH]nc(N)c45)c3)cc2C(F)(F)F)CC1`, for which the growth is -91.2% (active).

For `CC[C@H](Nc1ncnc2nc[nH]c12)c1nc2cccc(CC(=O)c3ccc(C(=O)NO)cc3)c2c(=O)n1-c1ccccc1`, the growth was 88.4% (inactive).

As to `CC(=O)OCC1OC(OC2C(COC(C)=O)OC(OCCC[S-])C(OC(C)=O)C2OC(C)=O)C(OC(C)=O)C(OC(C)=O)C1OC(C)=O.[Au+].c1ccc(CN2[CH-]N(Cc3ccccc3)C(c3ccccc3)=C2c2ccccc2)cc1` (centres undefined), the growth was 23.2% (inactive).

`O=S(=O)(O)c1ccc(N=NSc2ccc3ccccc3c2)cc1`: the growth was 100% (inactive).

With `C[C@H]1[C@H](C)CC[C@]2(C(=O)OCCOCCOCC[P+](c3ccccc3)(c3ccccc3)c3ccccc3)CC[C@]3(C)C(=CC[C@@H]4[C@@]5(C)CC[C@H](OC(=O)C(Cl)Cl)C(C)(C)[C@@H]5CC[C@]43C)[C@H]12`, the growth was 11.2% (inactive).

For the compound `O=c1c2ccccc2oc2ccc(OCCCCCN3CCCCCC3)cc12`, the growth was 71.9% (inactive).

On to `Nc1c(C(=O)Nc2ccccn2)sc2nc3c(cc12)C(=O)CCC3`, for which the growth was 18% (inactive).

Take `COc1ccc(-n2cc(-c3ccc(Cl)c(Cl)c3)[nH]c2=O)cc1OC`: the growth is 89.6% (inactive).

For `Cc1ccc(C(=O)/C(=C/c2ccc([N+](=O)[O-])cc2)S(=O)Cc2ccccc2)cc1` (centres undefined), the growth was 65.1% (inactive).

With `C=CCn1c(CN2CCN(c3cc4c(cc3F)c(=O)c(C(=O)O)cn4C3CC3)CC2)n[nH]c1=S`, the growth is 101% (inactive).

On to `CC(=O)c1ccc(NC(=O)CSc2nnc(-c3cc(-c4ccc(C)cc4)nc4ccccc34)o2)cc1`, for which the growth was 48.9% (inactive).

In the case of `Cn1cc(-c2ccc3c(c2)ncn3-c2ccc(CC(=O)Nc3cc(C(C)(C)C)on3)cc2)cn1`, the growth is 19% (inactive).

For the compound `CN(C)[C@@H]1C(=O)C(C(N)=O)=C(O)[C@@]2(O)C(=O)C3=C(O)c4c(O)cc(CN5CCc6ccccc6C5)c(Cl)c4C[C@H]3C[C@@H]12`, the growth is -85.4% (active).

As for `CC(=O)Oc1c2c(nc3c1c1ccccc1n3Cc1ccccc1)-c1ccccc1C2`, the growth is 85.7% (inactive).

On to `CC(C)(C)c1nc2c(s1)c1nc(N)ncc1c1ccc(NS(=O)(=O)c3c(F)cccc3F)c(F)c12`, for which the growth is 55.8% (inactive).

Consider `COc1cc(C(=O)N2CCN(c3ccccc3OC)CC2)c(NC(=O)c2cnccn2)cc1OCc1ccccc1`, for which the growth was 91.8% (inactive).

On to `c1ccc(-c2cn3ccnc3c(-c3ccc4c(c3)ncn4C3CCCCC3)n2)cc1`, for which the growth was 91% (inactive).
